Experimental data: PubChem BioAssay AID1159580 (chemical genetic matrix, 2015)
“And” between values parts separate entries of the source, which are not always exact repeats. Identical values can stand only once. Among all 5,500 compounds or so, about 2,000 (36%) were called active. Roughly 18% stayed inconclusive and do not appear here. Rule as the data show it: active = normalized growth mostly below about 0.91 (no sharp cut-off); inconclusive = no clear call, values can overlap the other calls; inactive = mostly above about 0.92. The list shows a part of the results.

Assay: chemical genetic growth profiling, strain panel (AID 1159580);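 also: tested at 20 µM; growth read once vehicle control cultures reached saturation at 30 °C; 1 = growth at the plate median or of vehicle wells; lower values mean less growth of the strain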
Conditions: S. cerevisiae deletion strains, growth OD

Measured: normalized growth

O=c1ccc2cc(O[C@@H]3O[C@H](CO)[C@@H](O)[C@H](O)[C@H]3O)c(O)cc2o1
inactive: locus YAL013W, strain DEP1, hits give low values 1.04 | locus YAL021C, strain ccr4, hits give low values 0.991 | locus YAL026C, strain drs2, hits give low values 0.997 | locus YAL030W, strain snc1, hits give low values 0.971 | locus YBL061C, strain skt5, hits give low values 0.972 | locus YBR009C, strain hhf1, hits give low values 1.01 | locus YBR021W, strain FUR4, hits give low values 1.06 | locus YBR023C, strain chs3, hits give low values 0.983 | locus YBR171W, strain sec66, hits give low values 0.956 | locus YBR229C, strain ROT2, hits give low values 1.02 | locus YBR231C, strain swc5, hits give low values 0.982 | locus YBR279W, strain paf1, hits give low values 0.988 | locus YCL011C, strain gbp2, hits give low values 0.99 | locus YCL016C, strain dcc1, hits give low values 0.999 | locus YCL029C, strain bik1, hits give low values 0.998 | locus YCL061C, strain MRC1, hits give low values 0.983 | locus YCL069W, strain vba3, hits give low values 0.977 | locus YCR088W, strain abp1, hits give low values 0.978 | locus YDL005C, strain med2, hits give low values 0.958 | locus YDL035C, strain GPR1, hits give low values 1.04 | locus YDL040C, strain nat1, hits give low values 0.976 | locus YDL074C, strain BRE1, hits give low values 1.02 | locus YDL101C, strain DUN1, hits give low values 1.01 | locus YDL134C, strain PPH21, hits give low values 1.02 | locus YDL185W, strain tfp1, hits give low values 1 | locus YDL192W, strain arf1, hits give low values 0.991 | locus YDR001C, strain nth1, hits give low values 0.987 | locus YDR069C, strain doa4, hits give low values 0.977 | locus YDR101C, strain arx1, hits give low values 0.995 | locus YDR137W, strain rgp1, hits give low values 1 | locus YDR159W, strain sac3, hits give low values 0.978 | locus YDR162C, strain NBP2, hits give low values 1.04 | locus YDR195W, strain ref2 0.875 | locus YDR297W, strain sur2, hits give low values 0.988 | locus YDR318W, strain mcm21, hits give low values 0.999 | locus YDR334W, strain swr1, hits give low values 0.982 | locus YDR335W, strain msn5, hits give low values 0.995 | locus YDR388W, hits give low values 0.986 | locus YDR392W, strain spt3, hits give low values 1.02 | locus YDR502C, strain sam2, hits give low values 0.993 | locus YEL003W, strain gim4, hits give low values 0.986 | locus YEL037C, strain rad23, hits give low values 0.982 | locus YEL061C, strain CIN8 (second series), hits give low values 0.974 | locus YEL061C, strain CIN8, hits give low values 1.01 | locus YER015W, strain faa2, hits give low values 0.992 | locus YER016W, strain bim1, hits give low values 0.983 | locus YER110C, hits give low values 0.99 | locus YER111C, strain swi4, hits give low values 0.961 | locus YER155C, strain BEM2 (second series), hits give low values 0.927 | locus YER155C, strain BEM2, hits give low values 1 | locus YER167W, strain BCK2, hits give low values 1.02 | locus YFR010W, strain ubp6, hits give low values 0.974 | locus YGL078C, strain dbp3, hits give low values 0.997 | locus YGL086W, strain mad1, hits give low values 0.979 | locus YGL167C, strain pmr1, hits give low values 0.964 | locus YGL173C, strain kem1, hits give low values 0.977 | locus YGL227W, strain vid30, hits give low values 0.981 | locus YGL240W, strain doc1, hits give low values 0.981 | locus YGL248W, strain PDE1, hits give low values 1.03 | locus YGL253W, strain hxk2, hits give low values 0.994 | locus YGR135W, strain pre9, hits give low values 0.995 | locus YGR252W, strain gcn5, hits give low values 0.997 | locus YHR013C, strain ard1, hits give low values 0.963 | locus YHR027C, strain rpn1, hits give low values 0.978 | locus YHR030C, strain SLT2, hits give low values 1.01 and 1.03 | locus YHR079C, strain IRE1 (second series), hits give low values 0.99 | locus YHR079C, strain IRE1, hits give low values 1.02 | locus YHR094C, strain hxt1, hits give low values 0.995 | locus YHR129C, strain ARP1, hits give low values 1.02 | locus YHR142W, strain chs7, hits give low values 0.982 | locus YHR200W, strain rpn10, hits give low values 0.999 | locus YIL066C, strain RNR3, hits give low values 1.05 | locus YIL073C, strain SPO22, hits give low values 1.02 | locus YIL125W, strain kgd1, hits give low values 0.995 | locus YIR030C, strain dcg1, hits give low values 0.986 | locus YJL092W, strain hpr5, hits give low values 0.994 | locus YJL095W, strain BCK1 (second series), hits give low values 0.973 | locus YJL095W, strain BCK1, hits give low values 1.01 and 1.02 | locus YJL115W, strain asf1, hits give low values 0.971 | locus YJL129C, strain trk1, hits give low values 0.993 | locus YJL134W, strain LCB3, hits give low values 1.01 | locus YJL154C, strain vps35, hits give low values 0.98 | locus YJL164C, strain tpk1, hits give low values 0.991 | locus YJL166W, strain qcr8, hits give low values 0.962 | locus YJL168C, strain set2, hits give low values 0.987 | locus YJL187C, strain SWE1 (second series), hits give low values 1.01 | locus YJR043C, strain POL32, hits give low values 1.04 | locus YJR066W, strain TOR1, hits give low values 0.954 | locus YKL009W, strain mrt4, hits give low values 0.978 | locus YKL068W, hits give low values 1 | locus YKL085W, strain MDH1 (second series), hits give low values 0.996 | locus YKL085W, strain MDH1, hits give low values 0.996 | locus YKL160W, strain elf1, hits give low values 0.992 | locus YKR001C, strain vps1, hits give low values 0.983 | locus YKR026C, strain gcn3, hits give low values 0.964 | locus YKR091W, strain srl3, hits give low values 0.971 | locus YLL001W, strain dnm1, hits give low values 0.962 | locus YLL026W, hits give low values 0.988 | locus YLL041C, strain sdh2, hits give low values 0.971 | locus YLR027C, strain aat2, hits give low values 0.983 | locus YLR039C, strain RIC1, hits give low values 1.03 | locus YLR058C, strain SHM2, hits give low values 1.02 | locus YLR102C, strain apc9, hits give low values 1 | locus YLR113W, strain HOG1, hits give low values 1.01 | locus YLR221C, strain rsa3, hits give low values 1.03 | locus YLR258W, strain gsy2, hits give low values 0.973 | locus YLR262C, strain YPT6 (second series), hits give low values 0.955 | locus YLR262C, strain YPT6, hits give low values 1.08 | locus YLR268W, strain sec22, hits give low values 0.989 | locus YLR320W, strain mms22, hits give low values 0.984 | locus YLR330W, strain CHS5, hits give low values 1.02 | locus YLR342W, strain FKS1 (second series), hits give low values 1.03 | locus YLR342W, strain FKS1, hits give low values 0.973 | locus YLR357W, strain rsc2, hits give low values 0.96 | locus YLR370C, strain arc18, hits give low values 0.989 | locus YLR371W, strain rom2, hits give low values 0.993 | locus YLR384C, strain iki3, hits give low values 0.97 | locus YLR418C, strain cdc73, hits give low values 1.03 | locus YML016C, strain PPZ1, hits give low values 1.02 | locus YML032C, strain rad52, hits give low values 1.01 | locus YML120C, strain ndi1, hits give low values 0.978 | locus YML124C, strain tub3, hits give low values 0.991 | locus YMR058W, strain fet3, hits give low values 0.978 | locus YMR078C, strain ctf18, hits give low values 0.99 | locus YMR125W, strain sto1, hits give low values 0.97 | locus YMR129W, hits give low values 0.991 | locus YMR205C, strain PFK2, hits give low values 0.962 | locus YMR223W, strain ubp8, hits give low values 0.99 | locus YMR231W, strain pep5, hits give low values 0.971 | locus YMR307W, strain GAS1, hits give low values 1.09 | locus YNL067W, strain RPL9B, hits give low values 1.01 | locus YNL071W, strain lat1, hits give low values 0.993 | locus YNL128W, strain TEP1, hits give low values 1.03 | locus YNL183C, strain NPR1, hits give low values 0.962 | locus YNL209W, strain ssb2, hits give low values 0.993 | locus YNL233W, strain BNI4, hits give low values 1.01 | locus YNL248C, strain rpa49, hits give low values 1.01 | locus YNL250W, strain rad50, hits give low values 1.02 | locus YNL271C, strain bni1, hits give low values 0.993 | locus YNL298W, strain CLA4, hits give low values 0.985 | locus YNL307C, strain MCK1, hits give low values 1 | locus YNL322C, strain KRE1 (second series), hits give low values 0.947 | locus YNR049C, strain mso1, hits give low values 0.973 | locus YNR052C, strain pop2, hits give low values 0.994 | locus YOL012C, strain htz1 0.76 | locus YOL147C, strain pex11, hits give low values 0.996 | locus YOR001W, strain rrp6, hits give low values 0.987 | locus YOR061W, strain CKA2, hits give low values 1.02 | locus YOR069W, strain VPS5, hits give low values 1.01 | locus YOR070C, strain gyp1, hits give low values 0.981 | locus YOR080W, strain dia2, hits give low values 0.948 | locus YOR083W, strain WHI5, hits give low values 0.981 | locus YOR106W, strain vam3, hits give low values 0.97 | locus YOR136W, strain idh2, hits give low values 0.991 | locus YOR144C, strain elg1, hits give low values 0.999 | locus YOR184W, strain ser1, hits give low values 0.997 | locus YOR231W, strain MKK1, hits give low values 1.04 | locus YOR265W, strain rbl2, hits give low values 0.984 | locus YOR270C, strain vph1, hits give low values 1 | locus YOR290C, strain snf2, hits give low values 1 | locus YOR316C, strain cot1, hits give low values 0.991 | locus YPL051W, strain arl3, hits give low values 0.99 | locus YPL078C, strain atp4, hits give low values 0.962 | locus YPL106C, strain sse1, hits give low values 0.962 | locus YPL240C, strain hsp82, hits give low values 0.968 | locus YPL241C, strain CIN2, hits give low values 1.01 | locus YPL256C, strain CLN2, hits give low values 1.02 | locus YPR119W, strain clb2, hits give low values 0.99 | locus YPR141C, strain kar3, hits give low values 0.996 | locus YPR163C, strain tif3, hits give low values 0.987 | locus YPR167C, strain met16, hits give low values 0.986 | strain wtn01, hits give low values 0.997
